Screening results (PubChem BioAssay)
LmPK inhibitor – blocks Leishmania mexicana pyruvate kinase activity; actives 0.37% (n = 290,000); Q27686; AID 1721; Potency, µM (highest dose often 57.5 µM), actives largely listed as inhibitors; purified LmPK, Kinase-Glo ATP luminescence, 1 h
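qHTS format; LmPK 0.1 nM; substrates PEP 0.5 mM and ADP 0.1 mM. One-hour room-temperature incubation, then coupled luciferase luminescence; 0.5 nM enzyme wells mark activation.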
FBPA Giardia inh – Giardia lamblia aldolase inhibition | Potency, µM (highest dose often 59.6 µM), hits mostly inhibitors | actives 0.71% (n = 290,000) | purified Giardia FBPA | AID 2451 | A8B2U2; note: nearly all actives have a fitted effect of over 55% in size
Target sequence (A8B2U2 whole entry, looked up): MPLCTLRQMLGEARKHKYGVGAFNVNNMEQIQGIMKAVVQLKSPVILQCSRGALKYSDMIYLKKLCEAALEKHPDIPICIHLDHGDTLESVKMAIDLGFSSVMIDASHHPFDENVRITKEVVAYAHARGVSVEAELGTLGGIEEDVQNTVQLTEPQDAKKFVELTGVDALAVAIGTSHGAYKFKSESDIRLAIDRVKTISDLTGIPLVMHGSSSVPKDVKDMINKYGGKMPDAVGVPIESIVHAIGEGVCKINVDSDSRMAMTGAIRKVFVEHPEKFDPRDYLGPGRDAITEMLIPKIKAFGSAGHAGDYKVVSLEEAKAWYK
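Giardia FBPA (40 nM reagent) was preincubated 10 min at RT with compound (up to 57.5 uM final), then substrate plus GAPDH/TPI/NAD/arsenate coupling system with diaphorase/resazurin was added; resorufin fluorescence (525/598 nm) was read after 20 min.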
CHX counter – affects cycloheximide protein synthesis inhibition readout, counter-screen; cell reporter, cycloheximide protein synthesis inhibition counterscreen; max response, %; actives 12% (n = 300,000); AID 2314; in the data active = max response mostly above about 13%, no sharp cut-off; inactive = mostly below about 14%; note: read at 38.3 µM for the half of the compounds with a filed dose
RE007 growth inh – less growth of the S. pombe RE007 Vpr strain; actives 0.21% (n = 360,000); Potency, µM (titrated, usually from 92.2 µM), actives largely listed as inhibitors; S. pombe RE007 Vpr strain, BacTiter-Glo ATP luminescence, 24 h; AID 651644; active = well fitted falling curve with a large enough effect; inconclusive = small, poorly fitted or top-dose-only effect; inactive = no such curve, though single readings can be large or run the other way; note: nearly all actives have a fitted effect of over 50% in size
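Fission yeast strain RE007, carrying one chromosomally integrated HIV-1 vpr copy, was seeded at OD 0.01 in PMG+AL medium with 23 nL pinned compound. After 24 h at 30 °C and 99% humidity, viability was read by BacTiter-Glo luminescence.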
Shiga inhibitor – inhibitors of Shiga toxin in Vero cells; Vero cells, Shiga toxin protein synthesis inhibition reporter; inhibition, % at 38.7 µM; actives 9.2% (n = 290,000); in the data active = inhibition mostly above about 28%, no sharp cut-off; inactive = mostly below about 43%
TbPYK inhibitor – inhibitors of Trypanosoma brucei pyruvate kinase | TbPYK enzyme, Kinase-Glo Plus ATP luminescence, 45 min | Q57TT1 | Potency, µM (doses to about 76.8 µM), usual class: inhibitors | actives 0.12% (n = 410,000); note: nearly all actives have a fitted effect of over 50% in size
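Luminescent Kinase-Glo Plus end-point after 45 min room-temperature reaction of T. brucei pyruvate kinase started with 130 uM ADP (final). Buffer TEA 50 mM pH 7.2 with KCl, MgCl2, BSA, Tween-20; titration-based qHTS with fitted concentration-effect curves.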
Numbers stand for hits; – = inactive; ? = inconclusive; · = no result given; + = active, no number; [ ] = dose if it differs, or a comment. The full list was thinned out, with hits kept by preference. Unless noted, calls come from the whole dose curve; as a rule, active = well fitted curve in the direction sought with a large enough effect; inconclusive = small, poorly fitted or top-dose-only effect, or another doubt; inactive = no such curve, though single readings can be large; an effect the other way counts as inactive or inconclusive.

SMILES	LmPK inhibitor	FBPA Giardia inh	CHX counter	RE007 growth inh	Shiga inhibitor	TbPYK inhibitor
O=C(NC(=S)Nc1ccccc1O)c1cccnc1	–	?	–	–	·	–
Cc1cnc(NC(=O)c2ccc3c(c2)OCCO3)s1	·	·	·	–	·	–
COc1cccc(N(CC(=O)N2CCC(C)CC2)S(=O)(=O)c2ccc(C)cc2)c1	·	·	·	·	·	–
CCC(=O)N1CCc2cc(Br)cc(S(=O)(=O)N3CCC(C(=O)Nc4ccccc4F)CC3)c21	·	·	·	·	·	–
COc1ccc(C(=O)N2CCCCC2CCN2CCOCC2)cc1 (centres undefined)	·	·	·	·	·	–
O=C(N/N=C1/CCCc2ccccc21)C(c1ccccc1)c1ccccc1	–	–	–	–	61	–
CC1CCc2c(sc3nnn(CC(=O)Nc4ccccc4Cl)c(=O)c23)C1 (centres undefined)	·	·	·	·	·	–
CCn1c(=O)c2cc(C(=O)NCCc3cccc(C)c3)sc2c2ccccc21	·	·	·	·	·	–
CCOC(=O)c1cnc2ccc(OC)cc2c1Nc1ccc2c(c1)OCCO2	–	?	–	–	–	–
Cc1ccc(NC(=O)c2cc(S(=O)(=O)N3CCc4ccccc43)cn2C)c(Cl)c1	·	·	·	·	·	–
O=S(=O)(NN=C1CCCCCC1)c1ccccc1	–	·	–	–	–	–
COc1ccc(OCCCc2c(C)n[nH]c2C)cc1	–	–	–	–	–	–
Cc1ccc(S(=O)(=O)Nn2c(C)nnc2-n2nc(C)cc2C)cc1	–	?	–	–	–	–
CCN(CC)C(=O)[C@H]1C[C@H](CC(=O)NCCN2CCOCC2)C(=O)N2CCc3c([nH]c4cc(CCC(=O)N(C)C)ccc34)[C@]12C	·	·	·	–	·	–
COC(=O)c1sccc1N/N=C/c1cccc(Oc2ccccc2)c1	–	–	40	–	38	–
COc1c(C)cc(S(=O)(=O)NCCc2c(C)[nH]c3ccccc23)c(C)c1C	·	·	·	·	·	–
O=S(=O)(c1ccccc1)N1CCC2(CCN(c3ccc(-c4ccccc4)cc3)CC2)CC1	·	–	·	·	·	–
NS(=O)(=O)c1ccc(NC(=S)NC(=O)/C=C/c2ccco2)cc1	–	–	–	–	–	–
CC(C)(C)c1ccc(NC(=O)CCNC(=O)c2ccco2)cc1	–	–	19	–	–	–
CC(C)c1ccc(O)c(N)c1	–	–	30	–	67	–
NS(=O)(=O)c1ccc(CCNC(=O)Cc2cccs2)cc1	–	–	–	–	·	–
CCc1nc2ccc(C(=O)NCc3ccc(OC)cc3)cn2c1N(CC)CCOC	·	·	·	–[18.4 µM]	·	–
O=C(NCc1ccc(F)cc1)c1cnn2ccccc12	–	–	30	–	–	–
CC(C)Oc1cccc(C(=O)NC(=S)Nc2ccc(N3CCN(C)CC3)cc2)c1	–	–	26	–	–	–
COc1ccc(/C=N/Nc2nc(=O)[nH]nc2C)cc1OC	?	?	33	–	66	–
SMILES	LmPK inhibitor	FBPA Giardia inh	CHX counter	RE007 growth inh	Shiga inhibitor	TbPYK inhibitor
O=C(OC(c1ccccc1)c1nccc2ccccc12)c1ccccc1 (centres undefined)	·	·	·	–	·	–
O=C(CCc1nnc(Cc2cccc(C(F)(F)F)c2)o1)NCCc1ccccc1F	–	–	29	–	126	–
CC1(C)Cc2c(C#N)c(N)n(-c3ccccc3)c(=S)c2CO1	–	–	–	–	–	–
COc1ccc(CSc2nnc(N)s2)cc1F	–	–	43.0	–	86.0	–
COc1ccccc1N1CCN(S(C)(=O)=O)CC1	–	–	–	–	–	–
O=C(Nc1ccc2c(c1)CCC2)Nc1ccccc1Cl	–	–	57	–	155	–
Clc1ccccc1CSc1nnc(-c2ccncc2)o1	–	·	47	?	54	–
CCN(CC)S(=O)(=O)c1cccc(C(=O)N/N=C2\CCCC(=O)C2)c1	–	–	–	–	–	–
CC(C)(C)c1cc[n+](/C(C(=S)NC2CC2)=C(/[O-])c2ccc(Cl)s2)cc1	–	6.3µM	–	–	–	–
Cc1nn(-c2ccc(C(F)(F)F)cn2)c(C)c1Oc1ccccc1O	–	–	23	–	–	–
COc1cc(-c2nnc(-c3cc(OC)c(OC)c(OC)c3)o2)cc(OC)c1OC	–	–	–	–	–	–
COc1ccc(C2CC(=O)N(CC(=O)NCC3CCCO3)c3ccccc3S2)cc1OC (centres undefined)	–	–	24.6	–	–	–
FC(F)Oc1ccccc1/C=N/Nc1nc2ccccc2o1	–	–	44	–	74	–
CN1CCc2c(sc(NC(=O)c3ccc([N+](=O)[O-])o3)c2C(N)=O)C1	–	·	27.4	–	25.5	–
CCOC(=O)CSc1nc2cc3c(cc2cc1C#N)OCO3	–	–	–	–	182.0	–
CN(C(=O)C=Cc1ccccc1)c1ccccc1	·	·	·	–	·	–
CC[C@H]1C(Nc2ccccc2)C[C@@H]2CCN3C(=O)CC[C@H]1[C@H]23 (some centres undefined)	·	·	·	–	·	–
COC(=O)c1ccc(CSCc2ccc(C#N)cc2)cc1	–	–	43	·	75	·
O=C1OC(c2ccc(F)cc2)=C/C1=C\c1ccc(O)cc1	–	–	14	–	–	–
CCCn1c(N)c(C(=O)CSc2nc(C)cs2)c(=O)n(C)c1=O	–	–	23	–	–	–
Cc1cc(Cl)c2oc(C(=O)N3CCN(C(=O)c4ccco4)CC3)c(C)c2c1	–	–	38	–	65	–
COCCNC(=S)N(C)[C@H]1C[C@H]2c3cc(-c4ccccc4)ccc3CCN2C(=O)[C@H]1[C@H](C)O	·	·	·	–	·	–
O=C1c2[nH]nc(-c3ccccc3O)c2C(c2cccc(OCc3ccccc3)c2)N1CCCO (centres undefined)	·	·	·	·	·	–
Cc1cc(C(=O)CN2C(=O)NC3(CCCCC3)C2=O)c(C)n1Cc1ccco1	–	–	41	–	89	–
COc1cc(NC(=O)Cn2cc(C(=O)c3ccc(F)cc3)c(=O)c3ccc(C)nc32)cc(OC)c1	·	·	·	·	·	–
SMILES	LmPK inhibitor	FBPA Giardia inh	CHX counter	RE007 growth inh	Shiga inhibitor	TbPYK inhibitor
Nc1ccccc1Sc1nc2ccccc2[nH]1	–	–	23	–	59	?
Cc1ccc(NC(=O)c2cc3c(=O)[nH]c4ccccc4c3n2C)cc1F	·	·	·	·	·	–
Cc1nnc(NC(=O)c2oc3ccccc3c2C)s1	–	·	36.0	–	89.9	–
O=C(O)Cn1cc(/C=C2\C(=O)NC(=O)N(c3ccc(Cl)cc3)C2=O)c2ccccc21	–	–	–	–	–	–
CNC(=O)COC(=O)c1ccccc1Nc1ccccc1	–	–	17	–	118	–
Fc1cccc(Cl)c1CSc1nnc(-c2ccncc2)o1	–	–	36	–	57	–
Cc1ccc(S(=O)(=O)N2CCCC2C(=O)Nc2nc3ccccc3s2)cc1 (centres undefined)	–	–	14	–	–	–
